Only some compounds are listed: those with a hit (about 17% of all), similar ones and a draw of the others.
S2 tox: viability counter-screen for ATXN expression inhibitors | S2 cells (HEK-293 line with an ATXN2-luciferase reporter) viability, CellTiter-Fluor protease fluorescence, 24 h | Potency, µM (series often up to 56.7 µM), hits mostly cytotoxic | actives 0.49% (n = 400,000) | AID 651635; further: nearly all actives have a fitted effect of over 40% in size
TDP1 cell CPT: DT40-hTDP1 cell growth loss with CPT. actives 12% (n = 420,000). AID 686979. chicken DT40 Tdp1-/-;hTDP1 cells + 20 nM CPT, ATP luminescence, 48 h. Potency, µM (series often up to 46.2 µM), without a hit: at the top dose activity change, negative = growth inhibition, hits mostly inhibitors; further: on the % scale 0 is the no-effect control and ±100 the full control effect; nearly all actives have a fitted effect of over 55% in size
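Chicken DT40 Tdp1-/- cells complemented with human TDP1, 400 cells/well, exposed to compounds plus 20 nM camptothecin for at least 48 h at 37 C; viability read as ATP content by CellTiter-Glo luminescence.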
TDP1 cell noCPT: qHTS for Inhibitors of human tyrosyl-DNA phosphodiesterase 1 (TDP1): qHTS in cells in absence of CPT | Potency, µM (series often up to 46.2 µM), for the others: at the highest dose activity change, negative = growth inhibition, hits mostly inhibitors | actives 15% (n = 420,000) | DT40 Tdp1-/- hTDP1 cells, no CPT, ATP luminescence, 48 h; further: on the % scale 0 is the no-effect control and ±100 the full control effect; nearly all actives have a fitted effect of over 55% in size
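Growth kinetics read by CellTiter-Glo luminescence after ≥48 hr at 37 °C. Cells: DT40 Tdp1-/- stably carrying human TDP1, 400 per well, compound exposure in the absence of CPT (DMSO vehicle).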
ATXN2 expr inh: inhibitors of ATXN2 expression; actives 0.72% (n = 360,000); Potency, µM (titrated, usually from 57 µM), for inactives: top-dose activity change, negative = inhibition, hits mostly inhibitors; HEK-293 ATXN2-luciferase reporter, luminescence, 24 h; further: on the % scale 0 is the no-effect control and ±100 the full control effect; nearly all actives have a fitted effect of over 55% in size
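ATXN2-luciferase reporter cells (luciferase flanked by upstream and downstream ATXN2 gene portions) were treated 24 h at 37 °C with compounds at up to 57 uM. SteadyGlo luminescence gave expression; GF-AFC fluorescence gave viability.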
TGFb inhibitor: inhibitors of TGF-b signaling; actives 1.2% (n = 410,000); HepG2 CAGA-GFP TGF-b/SMAD3 reporter, GFP fluorescence, 18 h; TGF-beta stimulated, 500 pg/mL final; AID 588855; Potency, µM (top dose mostly 46.1 µM), inactives show top-dose activity, negative = inhibition, actives largely listed as inhibitors; further: on the % scale 0 is the no-effect control and ±100 the full control effect; nearly all actives have a fitted effect of over 65% in size
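HEPG2 CAGA-GFP cells (1000/well, DMEM with 1% FBS) were pre-incubated 2 h at 37 degrees C, given compound by pin tool, then stimulated with TGF-beta at 500 pg/mL final for 18 h before per-cell GFP fluorescence imaging.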
HepG2 tox: HepG2 cytotoxicity, counter-screen for TGF-b inhibitors | AID 588856 | HepG2 CAGA-GFP viability, ATP luminescence, 18 h | Potency, µM (top dose mostly 46.1 µM), without a hit: top-dose activity change, negative = cytotoxicity, actives largely listed as cytotoxic | actives 0.76% (n = 410,000)
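HepG2 CAGA-GFP cells (1000/well, DMEM with 1% FBS) received compound, then TGF-beta at 500 pg/mL final, and were incubated 18 hours at 37 degrees C. Viability was read by CellTiter-Glo luminescence. Media-only wells were set as complete cell-killing and DMSO as no toxicity.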
Starred values were filed as active, the others as inactive; [ ] = dose if it differs, or a comment. The call rests on the fitted dose curve; in most records, active means well fitted curve in the direction sought with a large enough effect; inconclusive means small, poorly fitted or top-dose-only effect, or another doubt; inactive means no such curve, though single readings can be large; an effect the other way counts as inactive or inconclusive. Potency means the concentration at half of the fitted maximal effect.

How did O=C(c1ccco1)N1CCN(CC(=O)N2CCCc3c2c(=O)oc2ccc(O)cc32)CC1 do in these assays?
S2 tox: inactive; TDP1 cell CPT: -11%; TDP1 cell noCPT: -10%; ATXN2 expr inh: 4%; TGFb inhibitor: 14%; HepG2 tox: 0%

Results for CCCCCCCCCCCCCCCCOCCOCCOCCOCCOCCOCCOCCOCCOCCOCCOCCOCCOCCOCCOCCOCCOCCOCCOCCOCCO ?
TDP1 cell CPT: 24µM*; TDP1 cell noCPT: 7.5µM*

How did O=C(O)C[C@H]1c2cc(F)ccc2S(=O)(=O)N1C1CCN(Cc2ccccc2)CC1 do in these assays?
S2 tox: inactive; TDP1 cell CPT: -1%; TDP1 cell noCPT: -12%; ATXN2 expr inh: 10%; TGFb inhibitor: -3%; HepG2 tox: -2%

What do the screens show for `c1ccc(NN(Cc2ccncc2)c2ccccc2)cc1`?
S2 tox: inconclusive; TDP1 cell CPT: -24%; TDP1 cell noCPT: inconclusive; TGFb inhibitor: -11%; HepG2 tox: -27%

Results for CCn1c(SCc2nc3ccccc3c(=O)[nH]2)nc2ccccc21 ?
S2 tox: inactive; TDP1 cell CPT: inconclusive; TDP1 cell noCPT: 21µM*; ATXN2 expr inh: -26%; TGFb inhibitor: 2%; HepG2 tox: -35%

Results for CC1CN(c2nnnn2-c2ccccc2)CC(C)O1 (stereo not given) ?
S2 tox: inactive; TDP1 cell CPT: 1%; TDP1 cell noCPT: 6%; ATXN2 expr inh: 6%; TGFb inhibitor: -14%; HepG2 tox: 2%

Results for CC1C(=O)N(Cc2cn(CCC3OCCO3)nn2)CCS(=O)(=O)N1Cc1ccc(-c2ccccc2)cc1 (stereo not given) ?
S2 tox: inactive; TDP1 cell CPT: -29%; TDP1 cell noCPT: inconclusive; ATXN2 expr inh: -17%; TGFb inhibitor: -1%; HepG2 tox: 15%

How did CCCCNc1c(-c2ccc(SC(C)CC)cc2)nc2ccccn12 (stereo not given) do in these assays?
S2 tox: inconclusive; TDP1 cell CPT: 13µM*; TDP1 cell noCPT: 16µM*; ATXN2 expr inh: inconclusive; TGFb inhibitor: inconclusive; HepG2 tox: -98%

What do the screens show for `CCN(CC(=O)Nc1ccc(NC(C)=O)cc1)C(=O)c1cc(-c2ccccc2Cl)nc2ccccc12`?
S2 tox: inconclusive; TDP1 cell CPT: inconclusive; TDP1 cell noCPT: 15µM*; TGFb inhibitor: -13%; HepG2 tox: -12%

How did COc1ccc(C2c3[nH]c4ccccc4c3CCN2C(=O)c2cn3ccccc3n2)c(F)c1 (stereo not given) do in these assays?
S2 tox: inactive; TDP1 cell CPT: -2%; TDP1 cell noCPT: inconclusive; ATXN2 expr inh: 41%; TGFb inhibitor: inconclusive; HepG2 tox: -10%

How did O=S(=O)(c1ccc(F)cc1)N1CCN(c2nc(-c3ccc(F)cc3)nc3cc(Cl)ccc23)CC1 do in these assays?
TGFb inhibitor: 5%; HepG2 tox: -13%

Results for O=C(Nc1cccc(S(=O)(=O)N2CCCC2)c1)c1ccncc1 ?
S2 tox: inactive; TDP1 cell CPT: inconclusive; TDP1 cell noCPT: -29%; ATXN2 expr inh: -13%; TGFb inhibitor: -15%; HepG2 tox: 1%

Results for Cc1ccccc1Nc1cc(C(=O)NC2CCCCC2)c2ccccc2n1 ?
S2 tox: inactive; TDP1 cell CPT: inconclusive; TDP1 cell noCPT: 21µM*; ATXN2 expr inh: -6%; TGFb inhibitor: 5%; HepG2 tox: 0%

What do the screens show for `COCCN(C(=O)CCC(=O)Nc1cc(C)on1)C(C(=O)NC1CCCC1)c1ccc(C(C)C)cc1` (stereo not given)?
S2 tox: inactive; TDP1 cell CPT: -8%; TDP1 cell noCPT: inconclusive; ATXN2 expr inh: 3%; TGFb inhibitor: -29%; HepG2 tox: -2%
